Several values for one entry are separate records, joined by “and”; a condition that tells them apart may be missing. Equal values may be shown once. This is part of a sample that, as a whole, favours compounds with a hit. Of some 83,000 tested, about 20% had one in any assay.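 48-hour exposure, single concentration, 96-well plates; percent growth endpoint where 0 means no net growth. Active: below 10.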 Activity calls are given as the source filed them.
Columns and labels:
Test in all cases: NCI-60 one-dose screen, 48 h (100 = growth as untreated, 0 = no growth, -100 = all killed)
Conditions in all cases: 10 µM unless noted
SR leukemia = tested on: SR leukemia
RPMI-8226 leukemia = tested on: RPMI-8226 leukemia
OVCAR-8 ovarian = tested on: OVCAR-8 ovarian
OVCAR-5 ovarian = tested on: OVCAR-5 ovarian
OVCAR-4 ovarian = tested on: OVCAR-4 ovarian
SK-OV-3 ovarian = tested on: SK-OV-3 ovarian
IGROV1 ovarian = tested on: IGROV1 ovarian
OVCAR-3 ovarian = tested on: OVCAR-3 ovarian
HS 578T breast = tested on: HS 578T breast
NCI/ADR-RES ovarian = tested on: NCI/ADR-RES ovarian
T-47D breast = tested on: T-47D breast
MDA-MB-435 melanoma = tested on: MDA-MB-435 melanoma
SW-620 colon = tested on: SW-620 colon
MCF7 breast = tested on: MCF7 breast
HCT-116 colon = tested on: HCT-116 colon
HCC-2998 colon = tested on: HCC-2998 colon
KM12 colon = tested on: KM12 colon
MDA-MB-468 breast = tested on: MDA-MB-468 breast
BT-549 breast = tested on: BT-549 breast

Measured: growth

Oc1ccc(F)c(Nc2nc(SCCN3CCOCC3)nc3c2cnn3CC(Cl)c2ccc(Br)cc2)c1 (stereo not given)
active: SR leukemia -2.59% | RPMI-8226 leukemia 1.15% | HS 578T breast -23.9% | T-47D breast -6.68% | MCF7 breast 7.39% | MDA-MB-468 breast -20.5%
inactive: OVCAR-8 ovarian 20.2% | OVCAR-5 ovarian 40.5% | OVCAR-4 ovarian 31.9% | SK-OV-3 ovarian 64.2% | IGROV1 ovarian 12.5% | OVCAR-3 ovarian 25.8% | NCI/ADR-RES ovarian 16.4% | MDA-MB-435 melanoma 17.8% | SW-620 colon 29.3% | HCT-116 colon 14.9% | HCC-2998 colon 15.8% | KM12 colon 11%

CC1=NN(C2=NC(=O)C(CC(=O)Nc3ccccc3C(F)(F)F)S2)C(c2ccc(N(C)C)cc2)C1 (stereo not given)
inactive: SR leukemia 16.5% | RPMI-8226 leukemia 25.3% | OVCAR-8 ovarian 52.6% | OVCAR-5 ovarian 86% | OVCAR-4 ovarian 47.5% | SK-OV-3 ovarian 80.6% | IGROV1 ovarian 59.2% | OVCAR-3 ovarian 44.9% | HS 578T breast 43.8% | NCI/ADR-RES ovarian 62.7% | T-47D breast 48% | BT-549 breast 52.7% | MCF7 breast 23.4% | HCT-116 colon 30.1% | HCC-2998 colon 66.2% | KM12 colon 39%
active: MDA-MB-435 melanoma -26.5% | MDA-MB-468 breast 3.34%

COc1ccc2[nH]c(O)c(N=Nc3nc(-c4ccccc4)cs3)c2c1
active: OVCAR-8 ovarian 6.68% | OVCAR-4 ovarian -7.14% | SK-OV-3 ovarian -17.4% | OVCAR-3 ovarian -2.28% | NCI/ADR-RES ovarian 3.46% | T-47D breast 0.04% | HCT-116 colon 1.24% | MDA-MB-468 breast -20.7%
inactive: SR leukemia 27% | RPMI-8226 leukemia 58.6% | OVCAR-5 ovarian 53.2% | IGROV1 ovarian 36.1% | HS 578T breast 41.6% | MDA-MB-435 melanoma 39.7% | SW-620 colon 37.4% | MCF7 breast 11.6% | HCC-2998 colon 58.6% | KM12 colon 46.7%

O=C(CSc1nc2sc3c(c2c(=O)n1-c1ccc(Cl)cc1)CCCC3)NNC(=O)c1ccc(Br)cc1
inactive: SR leukemia 34.4% | RPMI-8226 leukemia 81.3% | OVCAR-8 ovarian 34.3% | OVCAR-5 ovarian 58.8% | OVCAR-4 ovarian 64% | SK-OV-3 ovarian 80.8% | IGROV1 ovarian 60.3% | OVCAR-3 ovarian 112% | HS 578T breast 56.7% | NCI/ADR-RES ovarian 66% | T-47D breast 58.5% | BT-549 breast 74.5% | MDA-MB-435 melanoma 97.3% | MCF7 breast 54.1% | HCT-116 colon 64% | HCC-2998 colon 108% | KM12 colon 96.6% | MDA-MB-468 breast 69.7%

CS(=O)(=O)Nc1cccc(-n2c(COc3ccc(OC(F)(F)F)cc3)nc3ccccc32)c1
inactive: SR leukemia 68.3% and 83.2% | RPMI-8226 leukemia 76.7% and 98.1% | OVCAR-8 ovarian 93.1% and 110% | OVCAR-5 ovarian 124% | OVCAR-4 ovarian 84.9% and 104% | SK-OV-3 ovarian 76% and 95.4% | IGROV1 ovarian 56.4% and 111% | OVCAR-3 ovarian 107% and 112% | HS 578T breast 47.9% and 101% | NCI/ADR-RES ovarian 88.2% and 107% | T-47D breast 62.2% and 85% | BT-549 breast 98% and 96.5% | MDA-MB-435 melanoma 102% and 103% | MCF7 breast 65.6% and 102% | HCT-116 colon 85.9% and 104% | HCC-2998 colon 114% and 113% | KM12 colon 91.9% and 101% | MDA-MB-468 breast 107% and 106%

COc1cc(/C=C/C(=O)c2ccc(S(=O)(=O)NCCNc3nc(N(C)C)nc(N4CCOCC4)n3)cc2)cc(OC)c1OC
active: SR leukemia -28.2% | RPMI-8226 leukemia -14.5% | OVCAR-8 ovarian -49.5% | OVCAR-5 ovarian -33.1% | OVCAR-4 ovarian 8.16% | IGROV1 ovarian -55% | OVCAR-3 ovarian -42.2% | NCI/ADR-RES ovarian -39.1% | BT-549 breast -73.3% | MDA-MB-435 melanoma -56% | MCF7 breast -96.4% | HCT-116 colon -100% | HCC-2998 colon -100% | KM12 colon -100% | MDA-MB-468 breast -100%
inactive: SK-OV-3 ovarian 60.3% | HS 578T breast 19.9% | T-47D breast 29.9%

CN1CCc2c(sc3ncnc(N/N=C/c4cccc(Cl)c4Cl)c23)C1
inactive: OVCAR-5 ovarian 88% | SK-OV-3 ovarian 90.6% | IGROV1 ovarian 10.6% | OVCAR-3 ovarian 25.1% | HS 578T breast 38.2% | NCI/ADR-RES ovarian 49.4% | BT-549 breast 63.3% | MDA-MB-435 melanoma 39.3% | MDA-MB-468 breast 33.2%
active: SR leukemia 8.87% | RPMI-8226 leukemia -16% | OVCAR-8 ovarian -38.6% | OVCAR-4 ovarian -24.8% | T-47D breast -6.02% | MCF7 breast -39.1% | HCT-116 colon -82.8% | HCC-2998 colon 6.03%

From PubChem BioAssay (NCI)
